Results taken from PubChem BioAssay (Tox21).
Results filed as inconclusive are left out. Active and inactive are the calls of the source. Unless noted, the call rests on the fitted dose curve; in most records, active means well fitted curve in the direction sought with a large enough effect in the repeat runs; inconclusive means weak or mixed curves; inactive means no such curve, though single readings can be large; an effect the other way counts as inactive or inconclusive.

Key:
[1] = target: Retinoic acid receptor RXR-alpha (Homo sapiens) (UniProt P19793); experiment: qHTS assay to identify small molecule agonists of the RXR signaling pathway (AID 1159527; calls by dose curve; further: nearly all actives have a fitted effect of over 35% in size)
Outline: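 Agonist mode; 9-cis retinoic acid positive control. HEK 293T UAS-bla reporter cells, 2% charcoal-stripped FBS, 16 hr compound exposure at 37 C/5% CO2. LiveBLAzer B/G FRET substrate 2 hr RT; ex 405, em 460/530 nm.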

[2] = qHTS assay to identify small molecule agonists of the RXR signaling pathway - cell viability counter screen (AID 1159529); further: series mostly up to about 77 µM; nearly all actives have a fitted effect of over 50% in size
Outline: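 Luminescence from CellTiter-Glo (30 min, RT) measured viability in the same wells as the beta-lactamase reporter readout. Cells: GeneBLAzer RXR-alpha HEK 293T, 2% charcoal-stripped FBS. Compound exposure 16 hr, 37 C.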

[3] = qHTS assay to identify small molecule antagonists of the retinoid acid receptor (RAR) signaling pathway - cell viability counter screen (AID 1159551); further: nearly all actives have a fitted effect of over 35% in size
Outline: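 C3RL4 cells were seeded overnight at 37 C, then treated with compounds plus 1 uM (final) retinol for 6 h at 37 C. Viability was read as ATP by CellTiter-Glo luminescence after 30 min at room temperature.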

[4] = qHTS assay to identify small molecule antagonists of the constitutive androstane receptor (CAR) signaling pathway - cell viability counter screen (AID 1224837); further: series mostly up to about 92 µM; nearly all actives have a fitted effect of over 45% in size
Outline: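 HepG2 cells stably expressing hCAR and a CYP2B6-2.2kb reporter were plated and pre-incubated 4 hr at 37 C/5% CO2, then given compounds at 15 concentrations plus 50 nM CITCO (final). After 23 hr, viability was read by CellTiter-Fluor fluorescence.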

[5] = target: Nuclear receptor subfamily 1 group I member 3 (Homo sapiens) (UniProt Q14994); experiment: qHTS assay to identify small molecule antagonists of the constitutive androstane receptor (CAR) signaling pathway (AID 1224838); further: nearly all actives have a fitted effect of over 40% in size; further: potency means the concentration at half of the fitted maximal effect
Outline: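 HepG2 cells stably co-transfected with hCAR and a CYP2B6-2.2kb luciferase reporter were seeded 4 h before compound addition at 15 concentrations. Cells were stimulated with 50 nM CITCO (final) for 24 h at 37 C; luciferase luminescence was then read.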

[6] = qHTS assay to identify small molecule antagonists of the estrogen related receptor signaling pathway with the pleiotropic PPARgamma coactivator (PGC) from Tox21 10K library - cell viability counter screen (AID 1224840; active means well fitted cell-killing curve with a large enough effect in the repeat runs, not every such curve was filed as active; further: nearly all actives have a fitted effect of over 40% in size)
Outline: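 PGC/ERR cells were seeded at 2,000 cells/well and left 6 hours at 37 C/5% CO2 before pin-tool addition of compounds in DMSO. After 17.5 hours at 37 C, CellTiter-Fluor was added and fluorescence read 30 minutes later.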

[7] = qHTS assay to identify small molecule antagonists of the estrogen related receptor signaling pathway with the pleiotropic PPARgamma coactivator (PGC) from Tox21 10K library (AID 1224841; call rule not given here; further: series mostly up to about 92 µM; actives are mostly falling curves and most rising ones were filed inactive; nearly all actives have a fitted effect of over 50% in size)
Outline: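 PGC/ERR reporter cells were seeded at 2,000 cells/well and held 6 hours at 37 C/5% CO2 before pin-tool addition of compounds in DMSO. After 18 hours at 37 C, One-Glo was added and luminescence read after 30 minutes at room temperature.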

[8] = qHTS assay to identify small molecule agonists of the estrogen related receptor signaling pathway with the pleiotropic PPARgamma coactivator (PGC) from Tox21 10K library (AID 1224842); further: nearly all actives have a fitted effect of over 15% in size
Outline: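 PGC/ERR reporter cells (NTP line) were seeded 2,000 per well, rested 6 h at 37 C/5% CO2, then pin-dosed with compounds in DMSO for 18 h at 37 C; luciferase read by One-Glo luminescence after 30 min at room temperature.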

[9] = target: Luciferin 4-monooxygenase (Photinus pyralis) (UniProt P08659); experiment: qHTS assay to identify small molecule inhibitors of firefly luciferase (AID 1224835); further: nearly all actives have a fitted effect of over 25% in size; further: potency means the concentration at half of the fitted maximal effect
Outline: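 Quantitative HTS format; KM concentrations of both substrates. Purified P. pyralis FLuc activity quantified from luminescence images.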

[10] = qHTS assay to identify small molecule agonists of the constitutive androstane receptor (CAR) signaling pathway - cell viability counter screen (AID 1224836); further: series mostly up to about 92 µM; nearly all actives have a fitted effect of over 45% in size
Outline: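 Viability read-out: CellTiter-Fluor fluorescence after 23 h compound exposure at 37 C/5% CO2 in double-stable HepG2-CYP2B6-hCAR cells, with PK11195 present at 0.75 uM final; compounds tested in 15-point titration.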

[11] = target: Nuclear receptor subfamily 1 group I member 3 (Homo sapiens) (UniProt Q14994); experiment: qHTS assay to identify small molecule agonists of the constitutive androstane receptor (CAR) signaling pathway (AID 1224839);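 further: HepG2 cells stably carrying human CAR and a CYP2B6 luciferase reporter; series mostly up to about 92 µM; nearly all actives have a fitted effect of over 15% in size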
Outline: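 Luminescence read-out (ONE-Glo, 30 min, room temperature) from double-stable HepG2-CYP2B6-hCAR cells exposed 24 h to 15-point compound series in presence of 0.75 uM PK11195 final.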

[12] = qHTS assay to identify small molecule antagonists of the estrogen related receptor (ERR) signaling pathway from Tox21 library - cell viability counter screen (AID 1224834); further: nearly all actives have a fitted effect of over 30% in size
Outline: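 ERR reporter cells were plated 6 h before compound addition, then exposed to test compounds in DMSO for 17.5 h at 37 C. Viability was read as CellTiter-Fluor fluorescence after a 30-minute incubation at 37 C.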

[13] = qHTS assay to identify small molecule antagonists of the retinoic acid receptor (RAR) signaling pathway (AID 1159552; further: nearly all actives have a fitted effect of over 50% in size; further: potency means the concentration at half of the fitted maximal effect)
Outline: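 Luminescence from a RARE luciferase reporter in C3RL4 cells served as read-out. Cells received compounds together with 1 uM final retinol and incubated 6 hr at 37 C before detection reagent was added for 30 min at room temperature.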

[14] = qHTS assay to identify small molecule agonists of the retinoic acid receptor (RAR) signaling pathway (AID 1159553)
Outline: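 C3RL4 cells carrying a RARE luciferase reporter were plated overnight at 37 C, then exposed to compounds in DMSO for 6 hr at 37 C and 5% CO2. Luminescence was read 30 min after luciferase reagent addition at room temperature.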

Measured: Potency

Retinoic acid receptor RXR-alpha (Homo sapiens), sequence (P19793 whole entry, looked up): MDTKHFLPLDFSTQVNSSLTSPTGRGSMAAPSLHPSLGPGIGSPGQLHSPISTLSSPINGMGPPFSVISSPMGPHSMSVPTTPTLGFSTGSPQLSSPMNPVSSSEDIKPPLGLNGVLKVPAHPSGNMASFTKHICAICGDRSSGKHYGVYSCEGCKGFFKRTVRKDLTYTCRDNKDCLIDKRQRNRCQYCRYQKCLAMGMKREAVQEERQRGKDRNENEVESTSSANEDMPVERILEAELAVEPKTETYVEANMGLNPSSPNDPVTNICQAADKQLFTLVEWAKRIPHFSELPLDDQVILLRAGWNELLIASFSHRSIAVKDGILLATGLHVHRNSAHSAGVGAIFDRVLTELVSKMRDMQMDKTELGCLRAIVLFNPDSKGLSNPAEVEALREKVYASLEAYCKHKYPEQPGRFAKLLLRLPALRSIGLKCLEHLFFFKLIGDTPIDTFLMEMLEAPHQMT
Luciferin 4-monooxygenase (Photinus pyralis), sequence (P08659 whole entry, looked up): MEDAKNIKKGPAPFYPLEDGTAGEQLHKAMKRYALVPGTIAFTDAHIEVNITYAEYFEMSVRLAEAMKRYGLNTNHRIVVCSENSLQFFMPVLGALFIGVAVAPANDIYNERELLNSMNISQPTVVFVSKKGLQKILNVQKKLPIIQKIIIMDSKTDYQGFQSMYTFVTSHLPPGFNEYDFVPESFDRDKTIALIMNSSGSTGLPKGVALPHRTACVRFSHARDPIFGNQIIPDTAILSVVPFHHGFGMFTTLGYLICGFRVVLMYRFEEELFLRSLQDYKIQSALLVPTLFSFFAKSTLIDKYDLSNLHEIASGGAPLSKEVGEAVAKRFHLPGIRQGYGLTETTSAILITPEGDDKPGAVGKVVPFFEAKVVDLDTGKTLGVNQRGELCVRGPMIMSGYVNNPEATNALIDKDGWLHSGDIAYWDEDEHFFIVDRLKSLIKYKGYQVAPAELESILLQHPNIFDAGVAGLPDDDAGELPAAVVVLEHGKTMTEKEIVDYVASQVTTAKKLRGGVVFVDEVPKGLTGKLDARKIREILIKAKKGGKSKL
Nuclear receptor subfamily 1 group I member 3 (Homo sapiens), sequence (Q14994 whole entry, looked up): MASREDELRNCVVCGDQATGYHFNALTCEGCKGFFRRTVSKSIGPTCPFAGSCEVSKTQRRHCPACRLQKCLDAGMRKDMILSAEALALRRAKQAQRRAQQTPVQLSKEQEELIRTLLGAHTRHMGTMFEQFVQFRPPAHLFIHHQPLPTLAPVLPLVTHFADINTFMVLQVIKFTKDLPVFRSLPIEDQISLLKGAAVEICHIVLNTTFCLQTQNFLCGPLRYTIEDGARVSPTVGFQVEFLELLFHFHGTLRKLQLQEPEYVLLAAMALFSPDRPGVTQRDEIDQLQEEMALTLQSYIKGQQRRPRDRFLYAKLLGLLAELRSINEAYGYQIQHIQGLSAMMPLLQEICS

Cl/C=C\C[N+]12CN3CN(CN(C3)C1)C2
inactive: [1] | [2] | [3] | [4] | [6] | [7] | [8]
active: [5] 61.1 µM

CCCCCCCCCCOC(=O)c1ccccc1C(=O)OCCCCCCCCCC
not listed: [12] | [13] | [14]
inactive: all other assays above

C=CC(=O)OCC(C)C
not listed: [11] | [13] | [14]
inactive: all other assays above

CC(C)(Cl)[N+](=O)[O-]
not listed: [7] | [12]
inactive: all other assays above

Cc1cc(=O)[nH]o1
inactive: [1] | [2] | [3] | [12] | [9] | [10] | [4] | [6]

c1ccc(CN2CCNCC2)cc1
not listed: [7] | [8] | [14]
inactive: all other assays above

ClP(Cl)(Cl)(Cl)Cl
active: [9] 31.9 µM
not listed: [7] | [13] | [14]
inactive: all other assays above

ClCc1ccccc1
not listed: [7] | [8] | [12]
inactive: all other assays above

CCCCNP(N)(N)=S
inactive: [1] | [2] | [3] | [9] | [4] | [6]

Cc1ccc2ccccc2c1
not listed: [5] | [8] | [11] | [13] | [14]
inactive: all other assays above

Oc1ccc(Cl)c(Cl)c1Cl
inactive: [1] | [2] | [3] | [14] | [4] | [5] | [11]
active: [13] 63.4 µM

O=C(O)CC(Cl)C(=O)O (centres undefined)
not listed: [14]
inactive: all other assays above

Nc1nc(N)nc(N)n1
not listed: [3] | [7] | [8] | [12]
inactive: all other assays above
